Assay results published in PubChem BioAssay.
A number with no mark means an inactive call. Calls of active or inactive are those of the source. Cut-off read from the data, not from the text of the source: active = nuclear beta-catenin stimulation mostly above about 4.2% (no sharp cut-off); inactive = mostly below about 10%.

Test: stimulators of nuclear beta-catenin in C2C12, primary screen, imaging, WNT3A-conditioned medium, mouse C2C12, NPC library (AID 1117326); note: reference of the scale not given here
Conditions: at 10 µM, stronger effect = higher value

Row | SMILES | nuclear beta-catenin stimulation
1 | CC[C@@]1(O)C(=O)OCc2c1cc1n(c2=O)Cc2c-1nc1ccccc1c2/C=N/OC(C)(C)C | 38.7% (active)
2 | CC1(C)O[C@@H]2C[C@H]3[C@@H]4CCC5=CC(=O)C=C[C@]5(C)[C@@H]4[C@@H](O)C[C@]3(C)[C@]2(C(=O)CO)O1 | 0.6%
3 | Cc1ccc(S(=O)(=O)NC(=O)NC2CCCCC2)cc1 | 0.6%
4 | CCCCCC1Nc2cc(C(F)(F)F)c(S(N)(=O)=O)cc2S(=O)(=O)N1 (centres undefined) | 0.5%
5 | CC(C)(C)NCC(O)COc1ccccc1OCC1CCCO1 (centres undefined) | -0.3%
6 | NC(=O)NC1N=C([O][Al])NC1=O (centres undefined) | 0.7%
7 | CC(C)CCOC(=O)c1ccc(N(C)C)cc1 | 0%
8 | Nc1nc(=O)n([C@@H]2O[C@H](CO)[C@@H](O)[C@@H]2F)cc1I | 8%
9 | CCOC(=O)c1cccnc1 | 0.1%
10 | CCN(CC)CCOC(=O)C1(c2ccccc2)CCCC1 | -1.2%
11 | NS(=O)(=O)c1ccc(NC(=O)CCC(=O)O)cc1 | -0.1%
12 | CCCCCCCC(=O)OCC(O)CO (centres undefined) | -2%
13 | Cc1nc(-c2ccc(Cl)cc2)oc1COC(C)(C)C(=O)O | 0.5%
14 | CN(CC1(C)CCCO1)S(=O)(=O)c1ccc(Cl)c(S(N)(=O)=O)c1 (centres undefined) | -0.8%
15 | CCC(=O)Oc1ccc2c(c1)CC[C@@H]1[C@H]2CC[C@]2(C)[C@@H](OC(=O)CC)CC[C@@H]12 | -0.2%
16 | Nc1ccc([N+](=O)[O-])c(C(F)(F)F)c1 | 0.5%
17 | CN1N=C(C(N)=O)CCC1=O | 1.1%
18 | CC(C)(C)C(=O)OCOC(=O)C1N2C(=O)CC2S(=O)(=O)C1(C)C (centres undefined) | -1.1%
19 | CCCCCCCCCCCCCCCC(=O)OC(C)C | 0.6%
20 | CCCCN(CCN(CCCC)C(=O)N1CCOCC1)C(=O)N1CCOCC1 | 1.4%

Row | SMILES | nuclear beta-catenin stimulation
21 | CCc1cccc2c(CCO)c[nH]c12 | 1.1%
22 | CCc1cc(S(=O)(=O)O)c2cc(C(C)C)cccc1-2 | -0.2%
23 | O=C(O)[C@@H]1CSCN1 | 0%
24 | CCN1CCN(C(=O)N[C@@H](C(=O)N[C@@H]2C(=O)N3[C@@H]2SC(C)(C)[C@H]3C(=O)O)c2ccccc2)C(=O)C1=O | 0.2%
25 | O=C(O)c1ccccc1-c1ccc(C(F)(F)F)cc1 | 2.2%
26 | CCCc1ncc(C(=O)O)s1 | -1.1%
27 | O=c1[nH]c2ccccc2c(=O)n1CCCl | 3.3%
28 | CCCCCCCCCCCCCCCCCC(=O)[O][Al] | 0.2%
29 | CCN[C@@H]1C[C@H](N)[C@@H](OC2OC(CN)=CCC2N)[C@H](O)[C@H]1O[C@H]1OC[C@](C)(O)[C@H](NC)[C@H]1O (some centres undefined) | 1.3%
30 | CCCCCCCC/C=C/C(=O)O | 1.3%
31 | CC[C@@]1(c2ccccc2)NC(=O)N(C)C1=O | 0.1%
32 | Nc1ncnc2c1ncn2Cc1c(F)cccc1Cl | -0.7%
33 | CC(C)(C)NCC(O)COc1ccc(NC(=O)NC2CCCCC2)cc1 (centres undefined) | 1.2%
34 | OC[C@H]1O[C@@H](n2cnc3c(=S)nc[nH]c32)[C@H](O)[C@@H]1O | -2.5%
35 | OCCCc1ccccc1 | 1.8%
36 | O=C(O)c1c(O)c(-c2ccccc2)nc2ccccc12 | 0.5%
37 | Cc1onc(-c2c(Cl)cccc2Cl)c1C(=O)Cl | -0.1%
38 | NC(=S)N=Nc1ccc(NN=C(N)N)cc1 | 1.9%
39 | CC(=O)O[C@@H]1CC2C3CCc4cc(OC(=O)c5ccccc5)ccc4C3CCC2(C)[C@H]1OC(C)=O (some centres undefined) | 0.7%
